Bioassay records as filed in PubChem BioAssay.
Most compounds without a hit are left out; they make up all but 2.4% or so of the library.
D2 ag-1 = HTS Assay for Allosteric Agonists of the Human D2 Dopamine Receptor: Primary Screen for Agonists | D(2) dopamine receptor (Homo sapiens), P14416 | HEK293 T-REx D2 cells, calcium flux agonist mode | activation, % at 2 µM | hit rate 0.53% among 340,000 | AID 485358, 2010;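 active means activation over 3 SD above normal in the single-dose calcium agonist read, cut at about 30% in these data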
Target sequence (P14416 whole entry, looked up): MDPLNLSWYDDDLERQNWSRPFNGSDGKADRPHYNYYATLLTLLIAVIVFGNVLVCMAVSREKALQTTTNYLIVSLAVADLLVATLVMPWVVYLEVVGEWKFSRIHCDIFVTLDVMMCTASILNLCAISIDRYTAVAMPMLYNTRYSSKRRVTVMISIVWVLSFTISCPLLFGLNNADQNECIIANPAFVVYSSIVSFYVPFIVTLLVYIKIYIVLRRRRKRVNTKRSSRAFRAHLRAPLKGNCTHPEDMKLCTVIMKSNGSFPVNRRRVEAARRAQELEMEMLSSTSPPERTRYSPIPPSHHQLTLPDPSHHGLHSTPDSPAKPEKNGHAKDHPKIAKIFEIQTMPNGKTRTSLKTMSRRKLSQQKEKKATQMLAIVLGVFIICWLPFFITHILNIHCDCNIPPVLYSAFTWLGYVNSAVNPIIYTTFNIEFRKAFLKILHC
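HEK293 Trex D2 cells, tetracycline-induced, o/n 30 C 5% CO2; no-wash Ca dye, RT 30–90 min; 10-cycle baseline, 23 nl cpd added, kinetic Ca read 180 s; agonist hits = positive Ca response.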
D2 PAM-1 = Beta-Arrestin HTS for Positive Allosteric Modulators of the Human D2 Dopamine Receptor: Potentiators | D(2) dopamine receptor (Homo sapiens), P14416 | DiscoveRx D2 beta-arrestin cells, luminescence, 90 min; 100% = 57 uM dopamine signal | potentiation, % (no concentration beside the values) | hit rate 0.23% among 360,000 | AID 624464, 2012; in the data active means potentiation above about 50%; inconclusive means mostly about 30% to 49%
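PathHunter beta-arrestin assay in DiscoveRx D2 cells. Compounds were added with an EC20 of dopamine (50 nM final) for 90 min at 37 deg C. Luminescence was read 1 h after detection reagent, with 57 uM dopamine as the EC100 control.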
D2 PAM-2 = HTS Assay for Positive Allosteric Modulators of the Human D2 Dopamine Receptor: Primary Screen for Potentiators | D(2) dopamine receptor (Homo sapiens), P14416 | HEK293 T-REx D2, calcium flux, EC20 dopamine potentiation | potentiation, % at 10 µM | hit rate 0.34% among 340,000 | AID 485347, 2010;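 active means potentiation over 3 SD above the plate norm, cut at about 30% in these data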
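Tetracycline-induced Hek293 Trex D2 cells, force-coupled to calcium, loaded with no-wash calcium dye. Compound added with 180 s kinetic read for agonism, then EC20 dopamine and a further 180 s read for potentiation.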
D2 antag = HTS Assay for Allosteric Antagonists of the Human D2 Dopamine Receptor: Primary Screen for Antagonists | D(2) dopamine receptor (Homo sapiens), P14416 | HEK293 TREx D2 cells, calcium flux, dopamine EC80 | AID 485344, 2010 | hit rate 2% among 340,000 | inhibition, % at 10 µM; in the data active means inhibition above about 30%; inactive means below that, where a call was filed
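In this primary screen, negative modulation is detected by tracking calcium flux after an EC80 dopamine challenge in inducible HEK293 T-REx D2 cells preexposed to test compound for 180 s.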
D2 ag-2 = Beta-Arrestin HTS for Positive Allosteric Modulators of the Human D2 Dopamine Receptor: Agonists | hit rate 0.084% among 360,000 | AID 624465, 2012 | DiscoveRx PathHunter D2 beta-arrestin, luminescence, 90 min; 100% = 57 uM dopamine signal | D(2) dopamine receptor (Homo sapiens), P14416 | activation, % (no concentration beside the values); in the data active means activation above about 40%; inconclusive means between about 15% and that limit
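DiscoveRx PathHunter D2 beta-arrestin cells (2,100/well) attached overnight, then compound-stimulated 90 min at 37 C in HBSS/10 mM HEPES/0.1% Tween-20 buffer; beta-galactosidase complementation read by luminescence after 1 h at ambient temperature. Dopamine 57 uM final (EC100) as control.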
D3 arrestin ag = qHTS of D3 Dopamine Receptor Agonist: D3 Dopamine Receptor B-arrestin Agonist Confirmatory Assay. shares compounds with D2 ag-1. DiscoveRx D3 beta-arrestin cells, luminescence, 90 min. Potency, µM (highest dose often 76.9 µM), most hits filed as activators. hit rate 4% among 2,300. AID 720506, 2013; further: nearly all actives have a fitted effect of over 70% in size
D2 ag-3 = qHTS of D3 Dopamine Receptor Agonist: D2 Dopamine Receptor B-arrestin Agonist Counterscreen; Potency, µM (doses to about 76.9 µM), usual class: activators; shares compounds with D2 ag-1; hit rate 5.9% among 2,300; DiscoveRx PathHunter D2 beta-arrestin, luminescence, 90 min; response scale: percent relative to full dopamine signal; further: nearly all actives have a fitted effect of over 70% in size
A number is an active result; – = inactive; ? = inconclusive; · = no result given. Unless noted, the call rests on the fitted dose curve; in most records, active means well fitted activation curve with a large enough effect; inconclusive means small, poorly fitted or top-dose-only effect; inactive means flat fitted curve, though single readings scatter.

SMILES	D2 ag-1	D2 PAM-1	D2 PAM-2	D2 antag	D2 ag-2	D3 arrestin ag	D2 ag-3
O=C(CCCn1c(=O)c2cccn2c2ccccc21)NCc1ccccc1Br	–	·	–	·	·	·	·
CCc1ccccc1NC(=S)N1CCN(c2ccccc2F)CC1	–	–	–	–	–	–	–
CCC1(CC)NC(=O)N(CC(=O)OCC(=O)Nc2ccc(OC(F)(F)F)cc2)C1=O	–	–	–	61	–	–	–
CN(CC(=O)N1CCN(Cc2ccccc2)CC1)C(=O)Cc1cccc2ccccc12	37	–	–	–	–	–	–
Cc1cc(NC(=O)CN2CCN(c3ccccn3)CC2)ccc1Br	37.3	–	–	–	–	15.8µM	–
Cc1cccc(C(=O)Nc2nnc(S(=O)(=O)N(C)c3ccccc3C)s2)c1	–	·	–	·	·	·	·
CC(Sc1nc2ccccc2[nH]1)C(=O)Nc1ccc2c(c1)OCCO2 (stereo not given)	–	–	–	65.8	–	–	–
Cc1ccc(N/C(N)=N/c2nc(C)cc(C)n2)cc1	80	–	–	31	–	–	–
Cc1ccc(C)c(CN2CCN(c3ncccn3)CC2)c1	75.4	–	–	59.8	53.2	–	?
Cc1[nH]nc2c1C(c1cccs1)C1=C(CC(C)(C)CC1=O)N2 (stereo not given)	35.6	–	–	30.2	–	–	–
CCOc1ccc(/C=N/NC(=O)c2nnn(-c3nonc3N)c2-c2cccs2)cc1	–	–	–	–	–	–	–
COCCCn1c(SCC(=O)NC2CCCCC2)nnc1-c1ccncc1	–	?	–	–	–	·	·
O=S(=O)(c1ccc2ccccc2c1)n1nc(-c2ccco2)nc1NCc1ccc(F)cc1	–	·	–	·	·	·	·
Brc1cc2c(cc1C1Nc3ccccc3C3C=CCC31)OCO2 (stereo not given)	–	–	–	–	–	·	·
CCc1ccc(NC(=O)N2CCN(Cc3nc4ccc(C)cc4o3)CC2)cc1	–	·	–	·	·	·	·
c1ccc(N2CCN(Cc3ccsc3)CC2)nc1	76	101	–	84	66	?	0.71µM
COc1ccc2c(c1)[nH]c1c(=O)n(/N=C/C3C(C)C=C(C)CC3C)c(=O)[nH]c12 (stereo not given)	–	–	·	–	–	·	·
CCn1ccc2cc(S(=O)(=O)N3CCC(C(=O)NCCc4ccc(SC)cc4)CC3)ccc21	·	·	–	·	·	·	·
CCN1C=C(Cc2cccs2)C2=C(C1)C(c1cccs1)C(C#N)=C(N)O2 (stereo not given)	44	–	–	81	–	–	–
O=C(Nn1cnc2ccccc2c1=O)c1ccc(Br)cc1	43	–	–	–	–	–	–
O=C(/C=C/c1cccc(C(F)(F)F)c1)Nc1cccc(C(F)(F)F)c1	–	–	–	–	–	·	·
CC(C)CC(=O)Nc1nnc(S(=O)(=O)N(CC(C)C)c2ccccc2)s1	–	·	–	·	·	·	·
COc1ccc(CN(C(=O)/C=C/C(=O)c2ccc(OC)cc2O)C(C(=O)NC2CCCCC2)c2ccncc2)cc1 (stereo not given)	35	–	–	–	–	–	–
Cc1c(CC(=O)N2CCCCC2)c(=O)oc2c(C)c3occ(C(C)(C)C)c3cc12	–	·	–	·	·	·	·
CN(Cc1ccccc1)C(=O)c1cccc(NC(=O)c2ccco2)c1	–	–	–	–	–	·	·
SMILES	D2 ag-1	D2 PAM-1	D2 PAM-2	D2 antag	D2 ag-2	D3 arrestin ag	D2 ag-3
Cc1cc(=O)[nH]c2c(C)cc(S(=O)(=O)NCc3ccccc3)cc12	36	–	–	–	–	–	–
Cc1ccc(N(CC(=O)NCCSc2ccccc2)S(=O)(=O)c2ccc(F)cc2)cc1	–	·	–	·	·	·	·
CCOC(=O)CNC(=O)C12CC3CC(C1)CC(c1ccc(C)cc1)(C3)C2	–	–	–	–	–	·	·
Cc1ccccc1-c1nnc(SCC(=O)Nc2cccnc2Cl)o1	·	–	·	·	–	·	·
CCCN1CCN(CCNC(=O)Nc2ccccc2OCC)CC1	–	·	·	·	·	·	·
CCOC(=O)c1ccccc1NC(=O)N1CCCN(S(=O)(=O)c2ccc3c(ccn3CC)c2)CC1	–	·	–	·	·	·	·
O=C(O)C1CC=CCC1C(=O)Nc1ccc(N2CCN(Cc3ccccc3)CC2)cc1 (stereo not given)	64	–	–	–	–	–	–
C=CCn1c(-c2sc3nc(C)cc(C)c3c2N)n[nH]c1=S	–	–	–	32	–	–	–
Cc1oc(-c2ccccc2Cl)nc1CS(=O)CC(=O)N1CCN(c2ccccc2)CC1 (stereo not given)	43	–	–	–	–	–	–
O=C(NCc1ccco1)C1OCCc2ccccc21 (stereo not given)	–	–	–	–	–	·	·
Cc1ccc(S(=O)(=O)C(CNC(=O)C(=O)NCc2ccccc2C)c2cccs2)cc1 (stereo not given)	–	·	–	·	·	·	·
c1cnc(N2CCN(Cc3c[nH]c4ccccc34)CC2)nc1	86.2	?	–	83.4	?	–	?
Cc1c(C)n(C)c2ccc(C(=O)N3CCN(c4ccccn4)CC3)cc12	56.0	–	–	31.4	–	?	–
COc1ccc(-n2c(SCC(=O)Nc3ccc4c(c3)OCO4)nc3c([nH]c4ccccc43)c2=O)cc1	–	·	–	·	·	·	·
O=C(O)CC1(CC(=O)N2CCC(C(=O)O)CC2)CCCC1	–	–	–	–	–	·	·
COc1ccccc1N1CCN(CC(O)COc2ccc(C)c(C)c2)CC1 (stereo not given)	·	–	·	·	–	·	·
O=C(NCCNS(=O)(=O)c1ccccc1)c1ccc([N+](=O)[O-])cc1	58	–	–	–	–	–	–
Cc1ccc(NC(=O)C2CCN(c3nc4ccccc4nc3C(F)(F)F)CC2)cc1F	–	·	–	·	·	·	·
O=C(NC(=S)N1CCN(C/C=C/c2ccccc2)CC1)c1c(F)cccc1F	–	–	–	–	–	·	·
Cc1ccc(NC(=O)Cn2nnc(-c3nc(-c4ccc(Cl)cc4)no3)c2N)cc1C	–	·	–	·	·	·	·
